Assay outcomes: PubChem BioAssay, several laboratories
Wnt act: Wnt/beta-catenin pathway activators, primary screen, cell-based, plate reader, single point; Wnt/beta-catenin reporter cell assay, activator; activation, % at 9.35 µM; actives 1.2% (n = 300,000); in the data active means activation above about 30%, passing the limit was not always enough; inconclusive means no clear call, values can overlap the other calls
esBAF inh: Bmi1 luciferase reporter increase in mESCs, primary screen, esBAF inhibitor project, mouse ES cells, Bmi1 luciferase knock-in, single point | AID 602393, 2012 | reporter increase, % at 12.5 µM | 24 h; 100% = twice the neutral-well signal | actives 2% (n = 350,000); in the data active means activation above about 40%; inconclusive means no clear call, values can overlap the other calls;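 further: a rise in the Bmi1 reporter signal indicates esBAF inhibition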
FXN GAA850 act: FXN promoter activators, primary screen, cell-based, luciferase luminescence, HEK293 lucGAA850. HEK293 lucGAA850 FXN promoter luciferase reporter, 24 h; percent of 10 µM SAHA response. activation, % at 6 µM. actives 0.56% (n = 360,000);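 active means activation above the average of all compounds screened plus 3 SD, cutoff fixed separately per campaign, cut at about 7.5% in these data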
C2C12 statin: suppressors of statin myotoxicity in C2C12 myotubes, primary screen, cell-based, single point, plate reader. C2C12 myotubes + simvastatin, ATP luminescence, 48 h; scaled: DMSO 0, geranylgeraniol control 100. actives 0.78% (n = 330,000). AID 602340, 2012. rescue of ATP level, % at 7.49 µM;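 active means mean ATP rescue above about 67%, or every replicate alone reaching that limit, limit read from the data, passing the limit was not always enough; inconclusive means no clear call, values can overlap the other calls; inactive means mean under the limit and some replicate under it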;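 further: myotubes were challenged with 10 µM simvastatin during compound exposure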
MITF act: activators of MITF-driven TRPM1 promoter reporter, primary screen, cell-based, SK-MEL-5, luciferase, single point; SK-MEL-5 TRPM1-promoter luciferase, 24 h; % of positive control, neutral wells = 0; activation, % at 12.5 µM; actives 0.75% (n = 300,000); AID 588334, 2011;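 active means mean activation of at least 80% with every replicate also reaching 80%; inconclusive means mean reaches 80% but some replicate falls short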
Each line names hits and unclear results; the compound was inactive in the other large screens. Compounds with a hit are over-represented: about 3.3% of the library has one in this group of screens.

C[C@@H]1CN([C@@H](C)CO)C(=O)Cc2cc(NC(=O)C3CCCCC3)ccc2O[C@H]1CN(C)C(=O)Nc1ccc(F)cc1	none (no result: Wnt act, FXN GAA850 act, MITF act)
Cc1cc(NC(C)c2ccccc2)n2ncc(-c3ccccc3)c2n1 (configuration not stated)	esBAF inh 59, MITF act 122
CCOC(=O)C1=C(CC)Nc2ccccc2N=C1NC(=O)c1ccc(S(=O)(=O)N(C)C)cc1	none
Cn1nc(C(=O)Nc2ccc(S(=O)(=O)N3CCCCC3)cc2)ccc1=O	C2C12 statin 96.3
Cc1ccc(NC(=O)c2ccc3ccccc3n2)nc1	Wnt act 77
CN1C2CCC1/C(=C\c1ccccc1)C(=O)/C2=C\c1ccccc1	C2C12 statin 67.2
CCOc1ccc(OCCCN(C)C)cc1	none (no result: esBAF inh, C2C12 statin)
C[C@@H]1CN([C@@H](C)CO)C(=O)c2cc(NC(=O)CCC(F)(F)F)ccc2O[C@@H](C)CCCCO[C@@H]1CN(C)C(=O)Nc1ccc(F)cc1	none (no result: Wnt act, FXN GAA850 act, C2C12 statin, MITF act)
CCOC(=O)N/N=C/c1ccc(Oc2ccccc2)cc1	none
COc1ccc(CN(C(=O)c2cc3ccccc3oc2=O)C2CCS(=O)(=O)C2)cc1OC (configuration not stated)	esBAF inh 62
COc1ccc(/C(N)=N/OC(=O)c2ccc3ccccc3c2)cc1OC	none (no result: MITF act)
COc1cc2sc3ccc(-c4ccc(CN5CCOCC5)cc4)cc3c(=O)c2cc1OC	none
COCC(=O)N(C)C[C@H]1Oc2ncc(-c3ccccc3OC)cc2C(=O)N([C@H](C)CO)C[C@@H]1C	none (no result: Wnt act, FXN GAA850 act, MITF act)
Cc1ccc(-c2ccc3c(c2)O[C@@H](CN(C)C(=O)CN(C)C)[C@H](C)CN([C@@H](C)CO)S3(=O)=O)cc1	none (no result: Wnt act, FXN GAA850 act, MITF act)
C=CCn1c(=N)n(CC(=O)c2ccc(Br)cc2)c2ccccc21	none (no result: MITF act)
Cc1ccc(Cl)cc1NC(=O)COC(=O)CC1CC2CCC1C2 (configuration not stated)	C2C12 statin 112
CCOc1ccc(-c2c(=O)n(OCC)c3ccccc3[n+]2[O-])cc1	none
O=C(NC1CCCCCCC1)c1cccc(Cl)c1	esBAF inh 59.8
C[C@H]1CN([C@@H](C)CO)S(=O)(=O)c2ccc(C#Cc3cccc(F)c3)cc2O[C@H]1CN(C)CC1CC1	none (no result: Wnt act, FXN GAA850 act, MITF act)
C=CC(=O)N1C/C(=C/c2ccccc2)C(=O)/C(=C\c2ccccc2)C1	none (no result: esBAF inh, C2C12 statin)
O=C(NCc1ccccc1)c1ccc2c(=O)n(CC3CCCO3)c(=S)[nH]c2c1 (configuration not stated)	none (no result: Wnt act, MITF act)
CC(C)NC(=O)Nc1ccc2c(c1)CC(=O)N([C@@H](C)CO)C[C@@H](C)[C@@H](CN(C)C(=O)Nc1ccc(F)cc1)O2	none (no result: Wnt act, FXN GAA850 act, MITF act)
CCOc1ccc(CN(C(=O)c2cc3ccccc3oc2=O)C2CCS(=O)(=O)C2)cc1 (configuration not stated)	esBAF inh 76
O=C(CC1SC(=O)N(c2ccccc2)C1=O)Nc1ccccc1 (configuration not stated)	none (no result: Wnt act, esBAF inh, C2C12 statin)
COc1ccc(C(=O)Nc2ccc(C(F)(F)F)n(C)c2=O)cc1	Wnt act 63.4 (no result: esBAF inh, C2C12 statin)
C[C@H](CO)N1C[C@H](C)[C@H](CN(C)S(=O)(=O)c2cccc(F)c2)Oc2ncc(-c3cccc(F)c3)cc2C1=O	none (no result: Wnt act, esBAF inh, FXN GAA850 act, MITF act)
Cc1nc2c3cnn(-c4ccc(C)c(C)c4)c3ncn2n1	MITF act 87 (no result: Wnt act, esBAF inh, C2C12 statin)
Cc1ccc(C(=O)O/N=C/c2c(C(F)(F)F)nn(C)c2Sc2ccc(Cl)cc2)cc1	C2C12 statin 116.3 (no result: Wnt act)
Cc1cc(NC(=O)CSc2ccc3nnc(CCNS(=O)(=O)c4ccccc4)n3n2)no1	C2C12 statin 86
CCN(CC)CCCN1CC(O)=C(c2nc3ccccc3s2)C1=N	none (no result: Wnt act, esBAF inh, C2C12 statin)
Cc1c(C(=O)Nc2cccnc2)oc2ccc(Br)cc12	esBAF inh 60 (no result: MITF act)
CCOc1ccc(OCCOCCOc2c(Cl)cccc2Cl)cc1	C2C12 statin 133 (no result: Wnt act)
CCC(=O)Nc1ccc2c(c1)OC[C@@H](C)N(C(=O)COC)C[C@H](C)[C@H](OC)CN(C)C2=O	none (no result: Wnt act, FXN GAA850 act, MITF act)
CCOc1ccc(NC(=O)CCCn2c(=S)[nH]c3ccsc3c2=O)cc1	none (no result: esBAF inh, C2C12 statin)
O=C(Nc1ccccn1)c1ccc(C(=O)c2ccccc2)cc1	Wnt act inconclusive (no result: esBAF inh)
Cc1noc(C)c1S(=O)(=O)Nc1ccc2c(c1)CC(=O)N([C@H](C)CO)C[C@@H](C)[C@@H](CN(C)Cc1ccc(-c3ccccc3)cc1)O2	C2C12 statin 98 (no result: Wnt act, FXN GAA850 act, MITF act)
C[C@@H]1CCCCO[C@H](CN(C)C(=O)CCCN(C)C)[C@@H](C)CN([C@@H](C)CO)C(=O)c2cc(NC(=O)Nc3ccc(C(F)(F)F)cc3)ccc2O1	none (no result: Wnt act, FXN GAA850 act, MITF act)
C[C@@H]1CCCCO[C@@H](CN(C)C(=O)NC2CCCCC2)[C@@H](C)CN([C@@H](C)CO)C(=O)c2cc(NC(=O)CCC(F)(F)F)ccc2O1	none (no result: Wnt act, FXN GAA850 act, MITF act)
Fc1ccc(-c2csc(N3CCC(c4ccccc4)C3)n2)cc1 (configuration not stated)	esBAF inh 50.3
COc1ccc(N(C(=O)c2ccco2)S(=O)(=O)c2ccc(F)cc2)cc1	none (no result: Wnt act)
COC(=O)c1cccc(OCC(O)Cn2cnc3cc(C)c(C)cc32)c1 (configuration not stated)	none (no result: Wnt act, MITF act)
CC(C)(C)C1CCc2c(sc3c2C(=O)NC(c2ccco2)N3)C1 (configuration not stated)	MITF act 95.5
CCOC(=O)c1ccc(NC(=O)C2CC3CCC2C3)cc1 (configuration not stated)	Wnt act 46 (no result: esBAF inh, C2C12 statin, MITF act)
Cc1cccc(Oc2coc3cc(OC(=O)c4cncc(Br)c4)ccc3c2=O)c1	esBAF inh 34.3 (no result: C2C12 statin)
O=C(Nc1cccc(Cl)c1)c1csc(COCCO)n1	esBAF inh 47.3 (no result: MITF act)
COc1cccc(-c2cnc3c(c2)C(=O)N([C@H](C)CO)C[C@@H](C)[C@@H](CN(C)Cc2ccc(F)cc2)O3)c1	none (no result: Wnt act, FXN GAA850 act, MITF act)
Nc1ccc(NC(=O)c2cccs2)cc1	none (no result: esBAF inh, C2C12 statin, MITF act)
C[C@H](CO)N1C[C@H](C)[C@H](CN(C)C(=O)Nc2ccc3c(c2)OCO3)Oc2c(NC(=O)C3CCOCC3)cccc2C1=O	none (no result: Wnt act, FXN GAA850 act, MITF act)
Brc1ccccc1-c1nc2c3ccccc3ncn2n1	Wnt act 39.3, esBAF inh 49.3
Cc1cccc(NC2SC(=O)N(c3ccccc3)C2=O)c1 (configuration not stated)	esBAF inh 54.8 (no result: Wnt act)
Clc1ccc(Cc2noc(-c3cccs3)n2)cc1	esBAF inh 63.4, MITF act 112.2 (no result: Wnt act)
COc1ccc(NC(=O)c2cc3ccccc3o2)cc1OC	esBAF inh inconclusive
C[C@H](CO)N1C[C@H](C)[C@@H](CN(C)Cc2ccc(Cl)c(Cl)c2)Oc2c(NC(=O)c3nc4ccccc4s3)cccc2C1=O	none (no result: Wnt act, FXN GAA850 act, C2C12 statin, MITF act)
Cn1c(=O)c2c(nc(NC3CCCCC3)n2CC(O)COc2ccccc2)n(C)c1=O (configuration not stated)	C2C12 statin 81.0 (no result: Wnt act)
CC(C)(C)n1nnnc1C(c1cccnc1)N1CCN(c2ccccc2F)CC1 (configuration not stated)	C2C12 statin 120 (no result: Wnt act)
